Data reported in PubChem BioAssay AID1159580 (chemical genetic matrix, 2015).
About 2,000 (36%) of roughly 5,500 compounds were called active. Not shown: some 18% with an inconclusive outcome. Rule as the data show it: active = normalized growth mostly below about 0.91 (no sharp cut-off); inconclusive = no clear call, values can overlap the other calls; inactive = mostly above about 0.92. This is one part of the list.

Assay: chemical genetic growth profiling, strain panel (AID 1159580);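 also: tested at 20 µM; growth read once vehicle control cultures reached saturation at 30 °C; 1 = growth at the plate median or of vehicle wells; lower values mean less growth of the strain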
Settings: S. cerevisiae deletion strains, growth OD

Measured: normalized growth

Cc1cc(=O)c2c(o1)-c1c(cc(O)c(O)c1C(=O)O)OC2
inactive: locus YBR021W, strain FUR4, hits give low values 0.96 | locus YBR229C, strain ROT2, hits give low values 0.996 | locus YCL029C, strain bik1, hits give low values 1.03 | locus YDL035C, strain GPR1, hits give low values 1 | locus YDL074C, strain BRE1, hits give low values 0.984 | locus YDL101C, strain DUN1, hits give low values 1 | locus YDL134C, strain PPH21, hits give low values 1 | locus YDL185W, strain tfp1, hits give low values 1.01 | locus YDL192W, strain arf1, hits give low values 1.01 | locus YDR101C, strain arx1, hits give low values 1.01 | locus YDR150W, strain NUM1, hits give low values 0.97 | locus YDR162C, strain NBP2, hits give low values 0.987 | locus YDR318W, strain mcm21, hits give low values 1.01 | locus YDR388W, hits give low values 1.01 | locus YDR502C, strain sam2, hits give low values 1.03 | locus YEL061C, strain CIN8, hits give low values 1 | locus YER110C, hits give low values 1.03 | locus YER155C, strain BEM2, hits give low values 1.01 | locus YER167W, strain BCK2, hits give low values 1.02 | locus YGL078C, strain dbp3, hits give low values 1.02 | locus YGL086W, strain mad1, hits give low values 1.02 | locus YGL248W, strain PDE1, hits give low values 0.996 | locus YGR078C, strain PAC10, hits give low values 0.991 | locus YGR135W, strain pre9, hits give low values 1.02 | locus YGR252W, strain gcn5, hits give low values 0.997 | locus YHR030C, strain SLT2, hits give low values 1.01 | locus YHR079C, strain IRE1 (second series), hits give low values 1.01 | locus YHR094C, strain hxt1, hits give low values 1.02 | locus YHR129C, strain ARP1, hits give low values 1.01 | locus YHR200W, strain rpn10, hits give low values 1.03 | locus YIL066C, strain RNR3, hits give low values 0.99 | locus YIL073C, strain SPO22, hits give low values 1.05 | locus YIL125W, strain kgd1, hits give low values 1.03 | locus YIR030C, strain dcg1, hits give low values 1.02 | locus YJL095W, strain BCK1, hits give low values 0.998 | locus YJL134W, strain LCB3, hits give low values 1.01 | locus YJL168C, strain set2, hits give low values 1.02 | locus YJL187C, strain SWE1 (second series), hits give low values 1.02 | locus YJR043C, strain POL32, hits give low values 0.997 | locus YKL009W, strain mrt4, hits give low values 1.03 | locus YKL068W, hits give low values 1.01 | locus YKL085W, strain MDH1 (second series), hits give low values 1.01 | locus YKL085W, strain MDH1, hits give low values 1.01 | locus YKR001C, strain vps1, hits give low values 1.02 | locus YLR039C, strain RIC1, hits give low values 0.973 | locus YLR058C, strain SHM2, hits give low values 1.01 | locus YLR102C, strain apc9, hits give low values 1.01 | locus YLR262C, strain YPT6, hits give low values 1.02 | locus YLR268W, strain sec22, hits give low values 1.02 | locus YLR330W, strain CHS5, hits give low values 0.991 | locus YLR342W, strain FKS1 (second series), hits give low values 0.966 | locus YLR371W, strain rom2, hits give low values 1.03 | locus YLR418C, strain cdc73, hits give low values 1.05 | locus YML016C, strain PPZ1, hits give low values 0.998 | locus YML032C, strain rad52, hits give low values 1.01 | locus YML124C, strain tub3, hits give low values 1.01 | locus YMR078C, strain ctf18, hits give low values 1.02 | locus YMR223W, strain ubp8, hits give low values 1.01 | locus YMR263W, strain SAP30, hits give low values 1 | locus YMR307W, strain GAS1, hits give low values 0.935 | locus YNL067W, strain RPL9B, hits give low values 0.987 | locus YNL153C, strain GIM3, hits give low values 1 | locus YNL233W, strain BNI4, hits give low values 1.02 | locus YNL250W, strain rad50, hits give low values 1.03 | locus YNL271C, strain bni1, hits give low values 1.02 | locus YNL298W, strain CLA4, hits give low values 1.03 | locus YNL307C, strain MCK1, hits give low values 1.02 | locus YNR052C, strain pop2, hits give low values 1.02 | locus YOL006C, strain TOP1, hits give low values 0.969 | locus YOL012C, strain htz1 0.545 | locus YOL147C, strain pex11, hits give low values 1.02 | locus YOR061W, strain CKA2, hits give low values 1.01 | locus YOR069W, strain VPS5, hits give low values 1 | locus YOR136W, strain idh2, hits give low values 1.03 | locus YOR144C, strain elg1, hits give low values 1.01 | locus YOR184W, strain ser1, hits give low values 1.03 | locus YOR316C, strain cot1, hits give low values 1.01 | locus YPL055C, strain LGE1, hits give low values 1.01 | locus YPR119W, strain clb2, hits give low values 1.01 | locus YPR141C, strain kar3, hits give low values 1.02 | locus YPR163C, strain tif3, hits give low values 1.01 | locus YPR167C, strain met16, hits give low values 1.03 | strain wtn01, hits give low values 1.02
